Assay results reported in the supplement of paper PMC11732987, “Enantioselective OTUD7B fragment discovery through chemoproteomics screening and high-throughput optimisation” (Communications Chemistry, 2025).

Legend:
Experiment in all cases: log2 ratio of Biotin-Ahx-Ub-VS probe labelling (fragment/DMSO); higher = less target engagement (more negative = stronger competition), active = hit call of the paper (q ≤ 0.05, log2 ratio ≤ -1)
Conditions in all cases: compound concentration: 200 uM; treatment time: 3 h
USP34 = USP34 (UniProt Q70CQ2)
USP34, sequence (Q70CQ2 whole entry, the tested form may be a part): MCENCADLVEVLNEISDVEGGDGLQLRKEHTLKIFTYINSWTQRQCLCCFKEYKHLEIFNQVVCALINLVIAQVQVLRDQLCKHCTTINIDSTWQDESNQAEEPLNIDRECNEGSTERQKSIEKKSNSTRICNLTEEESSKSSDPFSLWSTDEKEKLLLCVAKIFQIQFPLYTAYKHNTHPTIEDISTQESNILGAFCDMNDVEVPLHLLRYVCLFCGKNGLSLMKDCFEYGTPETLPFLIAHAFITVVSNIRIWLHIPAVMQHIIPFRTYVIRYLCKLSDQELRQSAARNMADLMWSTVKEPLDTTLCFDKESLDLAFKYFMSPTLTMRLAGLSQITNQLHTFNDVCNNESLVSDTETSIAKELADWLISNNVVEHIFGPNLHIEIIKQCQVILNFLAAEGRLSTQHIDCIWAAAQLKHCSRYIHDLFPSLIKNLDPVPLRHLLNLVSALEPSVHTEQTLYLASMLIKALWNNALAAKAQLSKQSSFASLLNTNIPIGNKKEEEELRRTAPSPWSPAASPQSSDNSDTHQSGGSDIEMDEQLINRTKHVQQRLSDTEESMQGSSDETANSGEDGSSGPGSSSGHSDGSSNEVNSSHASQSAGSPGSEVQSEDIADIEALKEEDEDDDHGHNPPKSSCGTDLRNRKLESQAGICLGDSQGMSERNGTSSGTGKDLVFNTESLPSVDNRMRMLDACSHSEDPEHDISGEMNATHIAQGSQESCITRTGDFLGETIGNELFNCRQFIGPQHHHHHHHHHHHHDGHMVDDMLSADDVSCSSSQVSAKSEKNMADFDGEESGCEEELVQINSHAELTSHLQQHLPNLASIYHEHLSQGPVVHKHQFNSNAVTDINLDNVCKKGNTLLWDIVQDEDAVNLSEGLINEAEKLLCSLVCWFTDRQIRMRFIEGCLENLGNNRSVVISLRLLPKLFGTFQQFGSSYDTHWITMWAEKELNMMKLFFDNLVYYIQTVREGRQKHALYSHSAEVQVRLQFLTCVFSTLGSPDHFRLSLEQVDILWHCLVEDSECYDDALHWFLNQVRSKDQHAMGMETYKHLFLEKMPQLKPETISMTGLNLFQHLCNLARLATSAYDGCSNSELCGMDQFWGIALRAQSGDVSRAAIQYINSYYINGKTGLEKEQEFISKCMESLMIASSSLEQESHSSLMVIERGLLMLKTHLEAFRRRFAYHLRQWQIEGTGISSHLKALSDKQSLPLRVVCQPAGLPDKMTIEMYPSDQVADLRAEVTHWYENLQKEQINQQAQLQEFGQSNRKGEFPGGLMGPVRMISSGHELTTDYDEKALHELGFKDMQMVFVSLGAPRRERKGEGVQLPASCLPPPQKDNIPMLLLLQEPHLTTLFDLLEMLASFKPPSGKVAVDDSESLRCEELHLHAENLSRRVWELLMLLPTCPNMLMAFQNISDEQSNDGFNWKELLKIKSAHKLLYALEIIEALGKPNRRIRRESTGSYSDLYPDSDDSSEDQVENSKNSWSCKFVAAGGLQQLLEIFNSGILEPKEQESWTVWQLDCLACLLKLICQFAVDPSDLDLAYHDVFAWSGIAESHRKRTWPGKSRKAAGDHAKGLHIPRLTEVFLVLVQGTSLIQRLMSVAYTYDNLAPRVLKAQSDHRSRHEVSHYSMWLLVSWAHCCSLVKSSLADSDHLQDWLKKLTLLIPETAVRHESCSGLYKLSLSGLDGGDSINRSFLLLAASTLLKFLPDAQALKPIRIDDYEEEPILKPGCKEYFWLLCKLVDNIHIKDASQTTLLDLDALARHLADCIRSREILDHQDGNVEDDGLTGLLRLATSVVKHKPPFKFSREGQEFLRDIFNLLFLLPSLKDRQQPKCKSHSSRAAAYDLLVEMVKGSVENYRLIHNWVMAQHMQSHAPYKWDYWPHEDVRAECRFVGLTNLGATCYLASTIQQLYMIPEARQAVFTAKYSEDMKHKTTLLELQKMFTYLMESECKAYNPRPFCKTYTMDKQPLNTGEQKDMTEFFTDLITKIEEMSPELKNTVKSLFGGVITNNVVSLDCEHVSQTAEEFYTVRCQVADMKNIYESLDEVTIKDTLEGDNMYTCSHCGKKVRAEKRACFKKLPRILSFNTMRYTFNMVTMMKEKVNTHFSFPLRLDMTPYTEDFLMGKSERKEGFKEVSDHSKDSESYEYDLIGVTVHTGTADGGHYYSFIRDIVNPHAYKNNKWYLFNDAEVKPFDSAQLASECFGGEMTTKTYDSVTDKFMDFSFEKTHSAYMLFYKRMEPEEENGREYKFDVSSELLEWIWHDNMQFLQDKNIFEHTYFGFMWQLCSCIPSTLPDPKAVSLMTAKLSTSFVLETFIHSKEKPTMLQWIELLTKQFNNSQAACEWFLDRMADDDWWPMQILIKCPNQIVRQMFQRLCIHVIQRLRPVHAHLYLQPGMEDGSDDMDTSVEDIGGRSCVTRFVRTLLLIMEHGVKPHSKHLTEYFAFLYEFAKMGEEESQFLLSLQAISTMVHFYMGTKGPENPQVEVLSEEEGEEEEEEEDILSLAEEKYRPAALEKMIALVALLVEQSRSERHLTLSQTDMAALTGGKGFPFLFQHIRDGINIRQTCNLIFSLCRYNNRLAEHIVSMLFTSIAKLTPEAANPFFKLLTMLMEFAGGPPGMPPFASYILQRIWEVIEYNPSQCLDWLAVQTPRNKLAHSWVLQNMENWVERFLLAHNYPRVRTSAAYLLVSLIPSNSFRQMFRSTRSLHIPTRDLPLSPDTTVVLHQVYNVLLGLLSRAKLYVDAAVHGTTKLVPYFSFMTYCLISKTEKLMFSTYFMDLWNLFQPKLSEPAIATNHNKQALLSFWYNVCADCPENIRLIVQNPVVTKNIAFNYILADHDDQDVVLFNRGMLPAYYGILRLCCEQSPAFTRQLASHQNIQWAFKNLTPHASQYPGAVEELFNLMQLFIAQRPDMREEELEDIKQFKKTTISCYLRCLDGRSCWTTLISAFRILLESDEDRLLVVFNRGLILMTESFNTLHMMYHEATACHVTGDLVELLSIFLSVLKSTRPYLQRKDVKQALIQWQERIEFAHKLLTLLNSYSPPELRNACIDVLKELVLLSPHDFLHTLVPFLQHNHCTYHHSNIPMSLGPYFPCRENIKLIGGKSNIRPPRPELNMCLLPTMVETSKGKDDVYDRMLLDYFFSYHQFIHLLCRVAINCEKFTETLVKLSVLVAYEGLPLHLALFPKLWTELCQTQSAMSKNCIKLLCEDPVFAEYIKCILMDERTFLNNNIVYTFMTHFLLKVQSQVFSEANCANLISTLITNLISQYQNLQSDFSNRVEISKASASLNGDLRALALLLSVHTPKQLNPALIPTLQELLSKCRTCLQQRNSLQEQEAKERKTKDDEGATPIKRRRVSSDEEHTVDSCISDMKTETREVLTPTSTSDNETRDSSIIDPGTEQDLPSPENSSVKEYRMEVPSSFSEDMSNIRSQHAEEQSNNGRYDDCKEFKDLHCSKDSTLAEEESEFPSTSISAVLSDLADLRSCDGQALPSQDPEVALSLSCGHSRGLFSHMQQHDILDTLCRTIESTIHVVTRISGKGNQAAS
Method in brief: (§1)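 HEK293T lysate, 495 µg per sample in Tris/CHAPS/IGEPAL buffer with protease inhibitors, was treated in triplicate with fragment at 200 µM or vehicle for 3 h and then with Biotin-Ahx-Ub-VS at 0.5 µM final for 1 h. Labelled DUBs were NeutrAvidin-enriched, digested with LysC and trypsin, and run by diaPASEF LC-MS/MS. Spectronaut label-free quantities were global-median-normalised, and values are average log2 fragment/vehicle ratios by unpaired t-test on proteins with ≥2 unique peptides.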

USP36 = target: T1, USP36 (UniProt Q9P275)
T1 sequence (whole entry): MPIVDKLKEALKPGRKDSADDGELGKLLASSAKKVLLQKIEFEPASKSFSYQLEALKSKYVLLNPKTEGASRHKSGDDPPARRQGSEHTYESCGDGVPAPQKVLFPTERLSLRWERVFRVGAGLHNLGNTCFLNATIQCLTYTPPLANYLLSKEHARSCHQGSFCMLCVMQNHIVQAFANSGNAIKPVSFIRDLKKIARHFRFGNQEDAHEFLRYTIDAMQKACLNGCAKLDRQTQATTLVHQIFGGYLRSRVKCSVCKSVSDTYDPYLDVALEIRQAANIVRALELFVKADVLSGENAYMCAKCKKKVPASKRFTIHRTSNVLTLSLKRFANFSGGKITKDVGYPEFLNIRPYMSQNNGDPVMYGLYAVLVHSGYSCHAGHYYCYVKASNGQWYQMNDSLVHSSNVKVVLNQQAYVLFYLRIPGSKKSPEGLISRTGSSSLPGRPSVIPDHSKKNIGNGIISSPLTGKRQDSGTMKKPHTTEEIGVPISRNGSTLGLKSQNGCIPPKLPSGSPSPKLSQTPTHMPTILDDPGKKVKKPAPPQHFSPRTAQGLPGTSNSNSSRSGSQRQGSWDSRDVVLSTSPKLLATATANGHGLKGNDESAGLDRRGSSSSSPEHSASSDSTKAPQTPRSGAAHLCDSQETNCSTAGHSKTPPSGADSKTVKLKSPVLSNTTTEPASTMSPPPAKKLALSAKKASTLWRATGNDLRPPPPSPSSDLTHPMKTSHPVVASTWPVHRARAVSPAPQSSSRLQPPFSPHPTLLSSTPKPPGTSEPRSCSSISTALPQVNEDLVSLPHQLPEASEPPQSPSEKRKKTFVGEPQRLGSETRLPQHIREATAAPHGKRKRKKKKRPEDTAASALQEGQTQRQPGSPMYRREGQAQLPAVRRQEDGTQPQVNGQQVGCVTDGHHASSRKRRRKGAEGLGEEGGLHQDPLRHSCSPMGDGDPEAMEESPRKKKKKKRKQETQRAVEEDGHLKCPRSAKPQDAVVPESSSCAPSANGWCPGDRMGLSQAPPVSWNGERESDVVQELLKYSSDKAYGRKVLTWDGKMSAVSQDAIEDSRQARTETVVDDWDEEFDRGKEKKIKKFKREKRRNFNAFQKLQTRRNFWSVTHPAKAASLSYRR
Method in brief: as §1

USP38 = target: T2, USP38 (UniProt Q8NB14)
T2 sequence (whole entry): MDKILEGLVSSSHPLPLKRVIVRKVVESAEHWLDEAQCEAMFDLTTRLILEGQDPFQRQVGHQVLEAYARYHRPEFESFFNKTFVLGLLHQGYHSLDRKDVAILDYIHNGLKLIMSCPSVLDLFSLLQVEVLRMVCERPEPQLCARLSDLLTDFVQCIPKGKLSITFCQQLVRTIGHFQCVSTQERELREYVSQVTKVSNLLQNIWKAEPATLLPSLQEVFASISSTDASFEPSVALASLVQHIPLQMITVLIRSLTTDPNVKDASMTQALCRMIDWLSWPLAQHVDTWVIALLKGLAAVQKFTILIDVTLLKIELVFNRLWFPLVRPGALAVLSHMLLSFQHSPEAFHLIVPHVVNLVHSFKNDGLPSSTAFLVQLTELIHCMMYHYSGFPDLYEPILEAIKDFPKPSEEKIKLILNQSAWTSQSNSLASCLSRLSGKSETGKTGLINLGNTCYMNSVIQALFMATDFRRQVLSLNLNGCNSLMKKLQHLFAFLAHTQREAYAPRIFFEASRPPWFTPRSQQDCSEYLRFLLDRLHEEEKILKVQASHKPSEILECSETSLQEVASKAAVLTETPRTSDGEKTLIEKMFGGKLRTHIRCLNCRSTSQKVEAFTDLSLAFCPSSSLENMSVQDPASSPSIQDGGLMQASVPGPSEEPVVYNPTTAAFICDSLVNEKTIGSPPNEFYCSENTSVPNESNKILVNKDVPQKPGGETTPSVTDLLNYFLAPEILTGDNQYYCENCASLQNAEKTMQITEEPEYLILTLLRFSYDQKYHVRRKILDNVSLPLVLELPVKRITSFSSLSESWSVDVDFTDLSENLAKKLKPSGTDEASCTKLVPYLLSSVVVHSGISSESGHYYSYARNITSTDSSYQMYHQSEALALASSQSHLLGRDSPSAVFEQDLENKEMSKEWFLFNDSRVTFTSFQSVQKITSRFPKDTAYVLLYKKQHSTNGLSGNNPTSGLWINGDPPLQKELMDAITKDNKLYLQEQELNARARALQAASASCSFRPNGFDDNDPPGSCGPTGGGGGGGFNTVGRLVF
Method in brief: as §1

USP39 = target: T3, USP39 (UniProt Q53GS9)
T3 sequence (whole entry): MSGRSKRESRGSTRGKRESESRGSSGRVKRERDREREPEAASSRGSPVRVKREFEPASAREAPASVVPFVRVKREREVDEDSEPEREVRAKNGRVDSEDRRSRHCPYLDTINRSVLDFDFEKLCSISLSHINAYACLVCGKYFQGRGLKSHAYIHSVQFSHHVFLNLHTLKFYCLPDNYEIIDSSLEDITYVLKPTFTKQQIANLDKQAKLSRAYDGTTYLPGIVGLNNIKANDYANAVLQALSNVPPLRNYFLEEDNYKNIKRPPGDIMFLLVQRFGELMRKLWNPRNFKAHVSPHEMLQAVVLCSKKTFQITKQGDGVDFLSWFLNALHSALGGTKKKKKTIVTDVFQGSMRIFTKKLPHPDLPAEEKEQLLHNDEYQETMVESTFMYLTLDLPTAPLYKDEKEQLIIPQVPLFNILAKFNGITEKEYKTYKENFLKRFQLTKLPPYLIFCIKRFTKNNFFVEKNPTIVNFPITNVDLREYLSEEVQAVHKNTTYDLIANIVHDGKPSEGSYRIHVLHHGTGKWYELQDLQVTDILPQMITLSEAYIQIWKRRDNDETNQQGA
Method in brief: as §1

USP4 = target: T4, USP4 (UniProt Q13107)
T4 sequence (whole entry): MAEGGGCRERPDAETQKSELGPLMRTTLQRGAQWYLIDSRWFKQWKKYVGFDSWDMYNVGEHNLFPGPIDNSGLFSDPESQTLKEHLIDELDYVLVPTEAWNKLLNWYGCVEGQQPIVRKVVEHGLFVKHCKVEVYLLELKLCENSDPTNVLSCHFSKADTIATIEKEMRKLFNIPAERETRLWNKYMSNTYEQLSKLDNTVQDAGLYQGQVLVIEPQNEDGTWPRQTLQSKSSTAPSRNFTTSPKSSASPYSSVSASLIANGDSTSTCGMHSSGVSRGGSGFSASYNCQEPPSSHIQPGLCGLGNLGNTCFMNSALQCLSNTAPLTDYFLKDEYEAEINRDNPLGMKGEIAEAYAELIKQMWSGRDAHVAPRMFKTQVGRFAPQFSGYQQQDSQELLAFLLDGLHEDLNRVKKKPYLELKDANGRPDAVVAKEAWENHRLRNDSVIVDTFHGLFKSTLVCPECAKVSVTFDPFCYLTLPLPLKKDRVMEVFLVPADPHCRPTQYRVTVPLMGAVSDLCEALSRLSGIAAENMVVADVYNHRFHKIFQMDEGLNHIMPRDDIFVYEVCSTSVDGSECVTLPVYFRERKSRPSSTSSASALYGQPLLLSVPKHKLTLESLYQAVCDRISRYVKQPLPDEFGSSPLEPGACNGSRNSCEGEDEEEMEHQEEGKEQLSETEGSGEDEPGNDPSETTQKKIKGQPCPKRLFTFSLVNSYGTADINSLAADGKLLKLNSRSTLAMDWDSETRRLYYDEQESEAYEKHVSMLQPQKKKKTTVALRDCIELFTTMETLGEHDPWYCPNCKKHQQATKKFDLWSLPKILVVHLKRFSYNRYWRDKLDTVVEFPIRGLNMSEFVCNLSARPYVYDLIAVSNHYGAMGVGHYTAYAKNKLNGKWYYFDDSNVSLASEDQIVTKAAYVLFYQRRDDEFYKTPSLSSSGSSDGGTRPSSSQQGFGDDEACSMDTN
Method in brief: as §1

Measured: log2 ratio of Biotin-Ahx-Ub-VS probe labelling

COc1ccc(Cl)cc1NC(=O)CCl
inactive: USP34 -0.301 | USP36 -0.44 | USP38 -0.283 | USP39 0.264 | USP4 -0.469
